Results filed as inconclusive are left out. A number with no mark means an inactive call. The call rests on the fitted dose curve.
experiment: qHTS for Inhibitors of Cell Surface uPA Generation: Wild-type Protective Antigen (WT-PrAg) Counterscreen for Cherry-picked Compounds; settings: cells, WT protective antigen toxicity counterscreen; series mostly up to 115 µM; activity (protection): at the top concentration; further: 0% is about no effect

SMILES	activity (protection)
COCCn1nnnc1C(C(C)C)N1CCCC(C)C1 (stereo not drawn)	1.85%
COc1ccc(C(=O)N2CCN(c3ccc(C(C)=O)cc3)CC2)cc1S(=O)(=O)N1CCCC1	-0.95%
Cc1ccc(CC2CC(=O)N(c3cc(C)ccc3C)C2=O)cc1 (stereo not drawn)	2.84%
CC1(C)CC2(CC(c3ccccc3)Oc3cc(O)ccc32)NC(=S)N1 (stereo not drawn)	-0.912%
Clc1ccc(C2=NN=C3COc4ccccc4N3C2)cc1	-1.44%
c1ccc(C2[C@H]3CN(Cc4cccnc4)[C@H](c4ccccc4)C34CC2(c2ccccc2)C4)cc1 (stereo partly drawn)	2.02%
COc1ccc(C(C)=O)cc1CSC(=N)N	-1.28%
CN(CC(=O)NCc1ccco1)CC(=O)Nc1c(Cl)cccc1Cl	0.145%
Cc1nc(NC(=O)CSc2nnc(C3CC3)n2C)sc1C(=O)N(C)C	1.3%
O=C1CC(/C=C/c2ccc(Cl)cc2)=Nc2ccccc2N1	-1.15%
Cc1ccc(NC(=O)CS(=O)Cc2nc(-c3ccc(C)cc3)oc2C)cc1 (stereo not drawn)	-1.52%
Cc1ccc(S(=O)(=O)NCC(=O)N/N=C/c2ccc(Cl)cc2)cc1	-1.05%
COc1ccccc1N1CCN(CC(=O)c2c(C)[nH]c3ccccc23)CC1	3.92%
COc1cc2cc(CN(CCN3CCOCC3)C(=O)Nc3ccc(F)cc3)c(=O)[nH]c2cc1OC	-0.0352%
CCOc1ccccc1N(CC(=O)Nc1ccc(OC)cc1)S(=O)(=O)c1ccccc1	0.0168%
CC(=O)Nc1sc(C)c(C)c1C(=O)OCC(=O)NC(C)c1ccccc1 (stereo not drawn)	0.373%
CCC(=O)N(Cc1cc2ccc(C)cc2[nH]c1=O)c1ccccc1OC	-0.972%
CC(=O)NCCc1cnc[nH]1	-0.521%
